Test [1] in a line: NCI Yeast Anticancer Drug Screen. Data for the rad50 strain (AID 155).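 Further: 0% = growth of vehicle-only cultures of the same strain.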 The conditions noted are these: S. cerevisiae rad50 strain growth inhibition; at 50.0 µM; hits give high values. The procedure, abridged:
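Yeast carrying a defined DNA repair defect were exposed to test compounds, and growth was compared with vehicle-treated controls to give percent inhibition.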

The nature of test [2]: NCI Yeast Anticancer Drug Screen. Data for the mec2-1 strain (AID 157). The conditions noted are these: S. cerevisiae mec2-1 strain, at 50.0 µM, hits give high values. The method, boiled down: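 Cells of the genetically defined mec2-1 yeast strain are incubated with test compound. Inhibition of growth is calculated against vehicle-treated controls.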
Test [3] can be described thus: NCI Yeast Anticancer Drug Screen. Data for the sgs1 mgt1 strain (AID 161).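 Further: 0% = growth of cultures given vehicle only.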 The settings on record: S. cerevisiae sgs1 mgt1 strain, at 50.0 µM, hits give high values. The procedure, abridged: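 Test agents were incubated with a DNA-repair-mutant yeast strain. Growth was then read and compared against vehicle-treated controls.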
Test [4] can be described thus: NCI Yeast Anticancer Drug Screen. Data for the cln2 rad14 strain (AID 165).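 Further: 0% = growth equal to vehicle treated cultures.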 The settings on record: S. cerevisiae cln2 rad14 strain, at 50.0 µM, hits give high values. The method, boiled down: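 The screen exposed genetically defined yeast (cln2 rad14) to test compounds and scored growth inhibition relative to vehicle-treated controls.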
A short description of test [5]: NCI Yeast Anticancer Drug Screen. Data for the bub3 strain (AID 167). The conditions noted are these: S. cerevisiae bub3 mutant strain, at 50.0 µM, hits give high values. The procedure, abridged:
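Compounds were applied to a genetically altered yeast strain carrying a cell-cycle control defect. Growth inhibition was scored against vehicle-treated controls.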

Test [6] is described as follows: NCI Yeast Anticancer Drug Screen. Data for the mlh1 rad18 strain (AID 175). The settings on record: S. cerevisiae mlh1 rad18 strain growth inhibition; at 50.0 µM; hits give high values. The procedure, abridged: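 Compound-treated yeast growth, normalised to vehicle controls. Strain bears defined DNA repair mutations.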

About 79,000 compounds went through this panel and 15% of them were active in at least one assay; those are over-represented in the sample as a whole. A number with no mark means an inactive call. Active and inactive are the calls of the source. No stated cut-off is given here; in the data, active means growth inhibition above about 70%; inactive means the rest.

Regarding `CC1(C)OC2COC(CN(N=O)C(N)=O)C2O1` (configuration not stated), the growth inhibition is 15.2% in test [1]; -15.7% in test [2]; -8.15% in test [3]; -75% in test [4]; -17.4% in test [5]; 5.75% in test [6].
In the case of `COc1ccc(/C=C(/NC(=O)c2ccccc2)C(=O)O)c(OC)c1C`, the growth inhibition in test [1] was 2.4%; in test [2], 0.45%; in test [3] it was 1.3%; in test [4], -66%; in test [5], -17.2%; in test [6], -7.65%.
With `O=C(O)c1[nH]c(=O)[nH]c(=O)c1C(=O)O`, the growth inhibition in test [1] was -20.6%; in test [2] it was 0.55%; in test [3] it was -15.1%; in test [4], 18.8%; in test [5], -17.6%; in test [6], -15%.
Turning to `c1ccc2c(c1)C(=C1c3ccccc3-c3ccccc31)c1ccccc1-2`, the growth inhibition in test [1] is -6.4%; in test [2], -18.1%; in test [3], -0.3%; in test [4] it was -34.8%; in test [5], 6.85%; in test [6] it was -2.1%.
As for `C[CH2][Ge]([CH2]C)[CH2]C.C[CH2][Ge]([CH2]C)[CH2]C.C[CH2][Ge]([CH2]C)[S][Ge]([CH2]C)[CH2]C`, the growth inhibition in test [1] was 25.1%; in test [2] it was 29.5%; in test [3] it was 52.7%; in test [4], 40.4%; in test [5], 35.9%; in test [6] it was 6.75%.
On to `COc1ccc(NC(=O)CC(=O)N2N=C(N(c3ccccc3)c3ccccc3)CC2c2ccccc2)cc1` (configuration not stated), for which the growth inhibition in test [1] was 4.75%; in test [2], 2.05%; in test [3] it was 12.2%; in test [4], 26.3%; in test [5], 17.6%; in test [6] it was -29.8%.
For `O=c1oc2c3ccc4ccccc4c3n(CCN3CCCCC3)c2c2ccccc12`, the growth inhibition in test [1] was 30.4%; in test [2], 53.6%; in test [3], 22.9%; in test [4] it was 32.5%; in test [5] it was 44.3%; in test [6], 77.1% (active).
For the molecule `Cn1c(=S)sc2ccc(S(=O)(=O)C(F)F)cc21`, the growth inhibition in test [1] is 23.7%; in test [2], 20.9%; in test [3], 4.7%; in test [4], 12.8%; in test [5] it was 22.6%; in test [6] it was 25.1%.
As for `O=C(COc1cc(Cl)c(Cl)cc1Cl)Nc1ccc(N=Nc2ccccc2)cc1`, the growth inhibition in test [1] is 2%; in test [2] it was 3.55%; in test [3], -12.6%; in test [4] it was -9.55%; in test [5], 2.75%; in test [6], -7.95%.
With `CCN(CC)C(=O)C(C)=O`, the growth inhibition in test [1] was 8.55%; in test [2], 1.6%; in test [3] it was -12.4%; in test [4], 12.9%; in test [5], 1.2%; in test [6], 12.9%.
Turning to `COc1ccc(CSc2nc3ccccc3nc2-c2cccs2)cc1`, the growth inhibition is -16.2% in test [1]; -39.2% in test [2]; -43.8% in test [3]; -1.35% in test [4]; -24.9% in test [5]; -54.8% in test [6].
With `O=C(O)CCCC[P+](c1ccccc1)(c1ccccc1)c1ccccc1`, the growth inhibition was 21.1% in test [1]; 7.8% in test [2]; 13.5% in test [3]; 7.5% in test [4]; 35.3% in test [5]; 27.8% in test [6].
As to `CCN(CC)Cc1cc(OC(=O)c2cc(OC)c(OC)c(OC)c2)cc(C(=O)OC)c1`, the growth inhibition is 3.2% in test [1]; 3.7% in test [2]; -19.1% in test [3]; -32% in test [4]; 8.5% in test [5]; -10.3% in test [6].
For the molecule `CC1OC(=O)c2cc3ccccc3cc2O1` (configuration not stated), the growth inhibition in test [1] is -8%; in test [2], -6.15%; in test [3], 5.95%; in test [4] it was -31.1%; in test [5], -19.2%; in test [6], -0.45%.
Regarding `CCCCCOC(=O)OC(C)CNC(=O)C(C)OC(=O)OCCCCC` (configuration not stated), the growth inhibition was -17.4% in test [1]; -33.5% in test [2]; -12.5% in test [3]; -61.4% in test [4]; -9.5% in test [5]; -29.4% in test [6].
As to `C/C(O)=C(/C=N/C(N)=S)C(N)=O`, the growth inhibition in test [1] was -3.05%; in test [2], 14.2%; in test [3] it was 7.1%; in test [4], 22%; in test [5], 10.2%; in test [6] it was 15.5%.
Turning to `CCCCNc1ccc([N+](=O)[O-])cc1[N+](=O)[O-]`, the growth inhibition in test [1] was 16.2%; in test [2] it was -15.4%; in test [3] it was 18.4%; in test [4], 6.55%; in test [5], 41.9%; in test [6], -0.6%.
For `COC(=O)C1CCCN1C(c1ccccc1)(c1ccccc1)c1ccccc1` (configuration not stated), the growth inhibition in test [1] was -9.45%; in test [2], -2.2%; in test [3], -11.5%; in test [4], -2.15%; in test [5], 2.45%; in test [6], -23.5%.
For `COc1cc(C(=O)NNC(=O)C2CCC(=O)N2Cc2ccccc2)cc(OC)c1OC` (configuration not stated), the growth inhibition was 3.3% in test [1]; -4.6% in test [2]; -18% in test [3]; -4.45% in test [4]; -1.75% in test [5]; 28.4% in test [6].
As to `CC[N+](CC)(CC)CC(=O)c1ccc(Br)cc1`, the growth inhibition in test [1] was 18.7%; in test [2], 12.7%; in test [3], 13.1%; in test [4] it was -0.35%; in test [5], 25%; in test [6], 8.2%.
Regarding `O=c1[nH]nc(Cc2ccccc2)n1/N=C\c1ccccc1`, the growth inhibition is -38.6% in test [1]; -20.6% in test [2]; -28.1% in test [3]; -11.3% in test [4]; -16.1% in test [5]; -43.2% in test [6].
Consider `CCCCCn1c(=O)c2cc3c(=O)n(CCCCC)c(=O)c3cc2c1=O`, for which the growth inhibition in test [1] was 14.2%; in test [2], 7.3%; in test [3] it was 16.2%; in test [4], -52.6%; in test [5], 10%; in test [6] it was -5.6%.
Regarding `CC(C(=O)OCc1ccccc1)(c1ccco1)N1C(=O)OC(c2ccccc2)C1c1ccccc1` (configuration not stated), the growth inhibition is -4.35% in test [1]; -3.5% in test [2]; 4.55% in test [3]; -3.5% in test [4]; -17.1% in test [5]; -23.1% in test [6].
Take `O=C(NC1CC1)c1ccccc1`: the growth inhibition in test [1] was 5.8%; in test [2], 1.6%; in test [3] it was 4.7%; in test [4], -5.9%; in test [5], 1.85%; in test [6], -15.7%.
As to `OCC(CO)(CO)COCC(CO)(CO)CO`, the growth inhibition in test [1] is 8.5%; in test [2], -25.1%; in test [3] it was 6.75%; in test [4], 10%; in test [5] it was -12.3%; in test [6] it was 13.1%.
`COCn1c2ccc(OC(C)=O)cc2c2c(=O)oc(N(C)C)nc21`: the growth inhibition in test [1] is -14.8%; in test [2] it was -31.6%; in test [3], -29.4%; in test [4] it was -5.5%; in test [5], -11.6%; in test [6], -11.7%.
On to `CCOC(Cn1ncc(C#N)c1N)OCC`, for which the growth inhibition was -13.7% in test [1]; -7.75% in test [2]; -25.5% in test [3]; -15.9% in test [4]; -5.95% in test [5]; 5.65% in test [6].
As to `CCOC(=O)C(C(=O)OC(c1ccccc1)c1ccccc1)(C(c1ccccc1)c1ccccc1)C(c1ccccc1)c1ccccc1`, the growth inhibition in test [1] was 0.45%; in test [2] it was 18%; in test [3], 1.65%; in test [4], -9.25%; in test [5], -1.4%; in test [6], -10.8%.
Consider `Cn1nc(-c2ccccc2)c(C(=O)/C=C/c2ccc(F)cc2)c(N2CCCCC2)c1=O`, for which the growth inhibition in test [1] was 2.55%; in test [2], 8.55%; in test [3], -0.95%; in test [4] it was 28.2%; in test [5] it was 4.1%; in test [6], 10.2%.
For the molecule `O=C(O)CCc1ccsc1`, the growth inhibition in test [1] is -17.6%; in test [2], 4.55%; in test [3] it was -21.9%; in test [4], -28.4%; in test [5] it was -10.5%; in test [6], 4.45%.
As to `CCCCCNc1ncnc2c1cnn2C`, the growth inhibition in test [1] is 7.6%; in test [2], 0.6%; in test [3], -1.35%; in test [4] it was -12.4%; in test [5], 22.6%; in test [6], -0.4%.
Consider `CCCCCCCCCCCCOP(=O)(O)OCC(N)C(=O)O` (configuration not stated), for which the growth inhibition was 10.7% in test [1]; 9.2% in test [2]; -11.4% in test [3]; -39.8% in test [4]; -18% in test [5]; -19.3% in test [6].
As to `Cc1ccc(C(=O)Nc2ccc(S(=O)(=O)O)c3cc(S(=O)(=O)O)cc(S(=O)(=O)O)c23)cc1N`, the growth inhibition in test [1] was -28.1%; in test [2] it was -7.05%; in test [3], -54.5%; in test [4] it was 1.7%; in test [5], -13.2%; in test [6], -28.2%.
In the case of `COC(=O)C1CCC(=O)CC1`, the growth inhibition in test [1] was -1%; in test [2], -0.35%; in test [3], -9.9%; in test [4] it was -19.9%; in test [5], 2.4%; in test [6], -3.15%.
In the case of `COc1ccccc1/C=C/C(=O)c1sc(-c2cccnc2)nc1C`, the growth inhibition in test [1] was 38.5%; in test [2] it was 17.5%; in test [3], 5.3%; in test [4] it was 17.9%; in test [5], 23.9%; in test [6], 33.5%.
As for `CN(CC(=O)O)c1ncc2c(n1)-c1ccccc1SC2`, the growth inhibition in test [1] is 20.5%; in test [2] it was 4.95%; in test [3], 5.15%; in test [4], 10.3%; in test [5] it was -14.3%; in test [6] it was -6.3%.
For the molecule `Cn1c(=O)c2sc3cc4c(cc3c2c2ccccc21)sc1c(=O)n(C)c2ccccc2c14`, the growth inhibition was 23.2% in test [1]; -8.1% in test [2]; 22.9% in test [3]; 3.85% in test [4]; 23.2% in test [5]; 24.9% in test [6].

(Values after PubChem BioAssay (NCI).)
